Cruzain noTriton: blocks cruzain activity in detergent-free assay; purified cruzain, Z-FR-AMC fluorescence, no detergent; Potency, µM, for inactives: max response, negative = inhibition, actives largely listed as inhibitors; 2.3% of 200,000 active; AID 1476;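 further: plate controls were enzyme without inhibitor for no effect and buffer without enzyme for full effect; nearly all actives have a fitted effect of over 40% in size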
Target sequence (P25779 123-467 limits assumed): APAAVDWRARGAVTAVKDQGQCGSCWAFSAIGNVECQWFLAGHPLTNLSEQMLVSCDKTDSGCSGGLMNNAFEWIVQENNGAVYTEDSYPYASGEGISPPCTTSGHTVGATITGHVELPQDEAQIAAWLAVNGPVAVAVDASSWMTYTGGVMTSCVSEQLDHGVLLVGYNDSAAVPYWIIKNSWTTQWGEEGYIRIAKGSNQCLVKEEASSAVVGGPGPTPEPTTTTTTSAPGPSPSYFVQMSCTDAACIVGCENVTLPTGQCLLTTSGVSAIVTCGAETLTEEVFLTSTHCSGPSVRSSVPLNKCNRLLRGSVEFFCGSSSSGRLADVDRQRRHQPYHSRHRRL
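Purified cruzain at 1.5 nM, pre-incubated 15 min with compound at room temperature in 100 mM sodium acetate pH 5.5, 5 mM DTT, 0.00005% Triton X-100. Reaction started with 2 uM Z-FR-AMC; AMC fluorescence increase over 60 s gives rate.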
Cruzain inh Det: inhibitors of Trypanosoma cruzi cruzain with detergent. P25779. purified cruzain, Z-FR-AMC fluorescence, 0.01% Triton. Potency, µM, inactives show max response, negative = inhibition, hits mostly inhibitors. 0.43% of 200,000 active. AID 1478;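 further: plate controls were neutral wells for no effect and buffer without enzyme for full effect; nearly all actives have a fitted effect of over 40% in size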
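Steps: dispense cruzain (1.5 nM final) in acetate buffer pH 5.5 with DTT and 0.01% Triton X-100; pin-transfer compounds; incubate 15 min RT; add Z-FR-AMC (2 uM final); read fluorescence every 30 s, using the 60 s intensity change.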
The depositor's hits bear a star. Sampled rows, rich in hits. Any-hit rate of the full collection: about 2.6%. The call rests on the fitted dose curve; in most records, active means well fitted curve in the direction sought with a large enough effect; inconclusive means small, poorly fitted or top-dose-only effect, or another doubt; inactive means no such curve, though single readings can be large; an effect the other way counts as inactive or inconclusive. Potency means the concentration at half of the fitted maximal effect.

Cc1cccc(NC(=O)Cn2c(=O)n(CCc3c[nH]c4ccccc34)c(=O)c3cccnc32)c1 was read as Cruzain noTriton 25µM* and Cruzain inh Det -2%.
O=C(N/N=C/C=C/c1ccccc1[N+](=O)[O-])c1cc(-c2ccccc2)n[nH]1 was read as Cruzain noTriton 25µM* and Cruzain inh Det -18%.
Cc1nc(NC(=O)/C=C/c2ccccc2)sc1C(=O)Nc1ccc(Cl)cc1 was read as Cruzain noTriton 1% and Cruzain inh Det 6%.
COc1cc2c(cc1NC(=O)c1ccc(C)c([N+](=O)[O-])c1)oc1ccccc12 was read as Cruzain noTriton 25µM* and Cruzain inh Det 3%.
`COC(=O)[C@@]1(Cc2ccc(F)cc2)[C@H]2c3cc(C(=O)N4CCCC4)n(CCc4c[nH]c5cc(F)ccc45)c3C[C@H]2CN1C(=O)c1ccccc1` gave Cruzain noTriton inconclusive and Cruzain inh Det 0%.
Screening O=C(Nc1ccccc1N1CCN(C(=O)c2ccc(Cl)cc2)CC1)c1cc(Br)ccc1Cl returned Cruzain noTriton 7.9µM* and Cruzain inh Det 4%.
Screening Nc1c(C(=O)NCCc2ccccc2)nnn1CC(=O)Nc1ccc(Cl)cc1 returned Cruzain noTriton 25µM* and Cruzain inh Det -1%.
Screening CCc1ccc(NC(=O)c2cc(S(=O)(=O)N3CCCCCC3)ccc2F)cc1 returned Cruzain noTriton 5% and Cruzain inh Det 1%.
`O=C(Nc1cccc(-c2nc3ccccc3[nH]2)c1)c1ccco1` gave Cruzain noTriton -10% and Cruzain inh Det -7%.
Screening Cc1cccc(N2CCN(C(=O)CS(=O)(=O)c3cccc4nsnc34)CC2C)c1 (configuration not stated) returned Cruzain noTriton 1% and Cruzain inh Det -2%.
Cc1ccc(NC(=O)Cn2c(=O)n(Cc3ccccc3)c(=O)c3c(C)c(C(=O)N(C)C)sc32)c(C)c1 was read as Cruzain noTriton inconclusive and Cruzain inh Det 1%.
Cc1ccc(OCCSc2nc3ccc(NC(=O)c4cccs4)cc3s2)cc1 was read as Cruzain noTriton 0% and Cruzain inh Det -2%.
`COc1cc(Cl)c(C)cc1NC(c1ccccc1)c1nnc(-c2ccccc2Cl)o1` (configuration not stated) gave Cruzain noTriton 16µM* and Cruzain inh Det -1%.
Screening Clc1ccccc1-c1cncnc1NCCN1CCOCC1 returned Cruzain noTriton -5% and Cruzain inh Det 1%.
`COc1ccc(S(=O)(=O)Nc2ccc(-c3cn4c(C)csc4n3)cc2)cc1` gave Cruzain noTriton 25µM* and Cruzain inh Det -4%.
Screening O=c1cc(-c2ccc(O)c(O)c2)oc2cc(O)cc(O)c12 returned Cruzain noTriton -19% and Cruzain inh Det -13%.
`O=C(NCc1ccc(F)cc1)C(=O)Nc1ccc2nc3n(c(=O)c2c1)CCCCC3` gave Cruzain noTriton 5% and Cruzain inh Det 0%.
Screening CCc1ccccc1NC(=O)c1ccc2nc(C(C)C)oc2c1 returned Cruzain noTriton 2% and Cruzain inh Det -1%.
`Cc1cccc(NC(=O)c2cc(S(=O)(=O)c3ccccc3)ccc2Cl)c1` gave Cruzain noTriton -2% and Cruzain inh Det -5%.
Screening Cc1csc(NC(=O)CSc2nsc(SCC(=O)Nc3nc(C)cs3)c2C#N)n1 returned Cruzain noTriton inconclusive and Cruzain inh Det -6%.
Screening CC(=O)c1cccc(NC(=O)C2CCN(S(=O)(=O)c3ccc(F)cc3)CC2)c1 returned Cruzain noTriton -11% and Cruzain inh Det 2%.
`N#C/C(=C\c1ccc(-c2ccccc2[N+](=O)[O-])o1)C(=O)Nc1nc(-c2cccs2)cs1` gave Cruzain noTriton 6.3µM* and Cruzain inh Det -6%.
Screening COc1ccc(N(CC(=O)N/N=C/c2ccc(-c3ccc([N+](=O)[O-])cc3)o2)S(=O)(=O)c2ccc(C)cc2)cc1 returned Cruzain noTriton 4µM* and Cruzain inh Det 0%.
`COC(=O)N1CCCc2cc(S(=O)(=O)NCc3ccccc3)ccc21` gave Cruzain noTriton -6% and Cruzain inh Det -3%.
`COc1ccc(OC)c(Nc2nc3ccccc3n3c(C)nnc23)c1` gave Cruzain noTriton -1% and Cruzain inh Det -1%.
For Cc1c(C(=O)Nc2cccc(C(F)(F)F)c2)oc2ccc(S(=O)(=O)N3CCC4(CC3)OCCO4)cc12 the results were Cruzain noTriton 2% and Cruzain inh Det 1%.
For CC(C)n1cc(/C=N\NC(=O)c2cc3c(ccc4ccccc43)o2)c2ccccc21 the results were Cruzain noTriton 5µM* and Cruzain inh Det -19%.
For Cc1ccc(OCC(=O)N(Cc2ccc(Cl)cc2)Cc2ccco2)cc1C the results were Cruzain noTriton -14% and Cruzain inh Det -11%.
Screening CC(C)N(C(=O)CSc1nn2c(=O)c(C(C)(C)C)nnc2s1)c1ccccc1 returned Cruzain noTriton 19% and Cruzain inh Det -6%.
For N#Cc1c(NC(=O)CSc2nc3c(c(C(F)(F)F)n2)CCc2ccccc2-3)sc2c1CCCC2 the results were Cruzain noTriton 7.9µM* and Cruzain inh Det -3%.
Screening CCOC(=O)c1c(NC(=O)c2cc3n(n2)C(C(F)(F)F)CC(c2cccs2)N3)sc(C)c1C (configuration not stated) returned Cruzain noTriton 6.3µM* and Cruzain inh Det -6%.
